Results published in PubChem BioAssay (NCI).
This is part of a sample that, as a whole, favours compounds with a hit. Of some 83,000 tested, about 20% had one in any assay.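 Plates (96-well) were seeded with cells, treated with compound at one concentration, and incubated for 48 hours before percent growth was determined.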 The source made the active and inactive calls. How the source made its calls: active means growth percent below 10; inactive means the rest.

test system: UACC-257 melanoma; test: NCI-60 one-dose screen, 48 h (100 = growth as untreated, 0 = no growth, -100 = all killed); settings: 10 µM unless noted

| Compound | growth |
| --- | --- |
| CCCCC1CCCC12NC(=O)NC2=O (centres undefined) | 112% (inactive) |
| COc1ccc2c(c1)c(-c1nn3cc(-c4cccs4)nc3s1)cn2C | 105% (inactive) |
| COc1ccc([C@H]2c3cc(OC)c(OC)cc3C=C(C=O)C2CO)cc1OC (some centres undefined) | 39.7% (inactive) |
| C/C(=N/NC(N)=S)c1sc(Nc2cccc(Cl)c2)nc1C | 101% (inactive) |
| Cc1cccc2c3c(sc12)C(c1ccc(F)cc1)C(C#N)=C(N)O3 (centres undefined) | 68.2% (inactive) |
| COc1cc(C(=O)c2cnc(-c3cccc4[nH]ccc34)[nH]2)cc(OC)c1OC | 85% (inactive) |
| COc1ccc(C(=S)N2CCN(c3cccc(C)c3)CC2)cc1OC | 77.7% (inactive) |
| CCOC(=O)/C(C#N)=C\Nc1ccc2ncnc(Nc3ccc(Cl)cc3Cl)c2c1 | 97.2% (inactive) |
| Cc1nn(-c2ccccc2)c(-n2ccnc2)c1/C=N/Nc1nc(-c2ccc(F)cc2)cs1 | 75.6% (inactive) |
| Cc1cc(=O)oc2cc(OC(=O)N3CCN(C)CC3)ccc12 | 106% (inactive) |
| COc1cc(/C=C/c2c(C(C)=O)c(C)nc3ccccc23)cc(OC)c1OC | 59.6% (inactive) |
| NS(=O)(=O)c1ccc(-n2nc(-c3ccc(Cl)cc3)c3ccccc3c2=O)cc1 | 116% (inactive) |
| COc1ccc(C(=O)C[C@]2(O)C(=O)Nc3c(Cl)ccc(Cl)c32)cc1 | 63.9% (inactive) |
| O=c1[nH][n+](-c2ccc(Br)cc2)no1 | 55% (inactive) |
| COc1cc2cc(Oc3ccc(NC(=O)Nc4ccc(Cl)c(Cl)c4)cc3)c(C)nc2cc1OCCN1CCOCC1 | 74.3% (inactive) |
| C#C[C@]1(O)CC[C@H]2[C@@H]3CC=C4c5sc(Nc6ccccc6)nc5CC[C@]4(C)[C@H]3CC[C@@]21C | 30.4% (inactive) |
| CCCCCCCCCCCCCCCCCCOc1ccc(CC(=O)OCC[N+](C)(C)C)cc1 | 108% (inactive) |
| Cc1ccc(-c2nc3c(c(-c4ccccc4)nn3-c3ccccc3)c(-c3ccc(O)cc3)c2C#N)cc1 | 93.9% (inactive) |
| CN(C)CCS(=O)(=O)Nc1cc(-c2ccc3ncc(C#N)c(Nc4ccc(F)c(Cl)c4)c3c2)cnc1Cl | -17.3% (active) |

| Compound | growth |
| --- | --- |
| O=C(Nc1ccc(I)cc1F)c1cc(I)ccc1O | -17% (active) |
| C/C=C(\C)C(=O)N[C@H]1[C@@H](OC(C)=O)C[C@]2(C)C3CC[C@@]4(C)C(CC[C@@H]4C(C)N(C)C)C3CCC2[C@H]1O (some centres undefined) | 3.29% (active) |
| COc1ccc2[nH]c(-c3ccccc3)c(/C=C(\C#N)S(=O)(=O)c3ccccc3)c2c1 | 78.6% (inactive) |
| NCCNc1nc2ccccc2c2c(=O)c3cccc(F)c3sc12 | 101% (inactive) |
| Nc1nc2ccccc2c2c(=O)c3cc(F)ccc3sc12 | 104% (inactive) |
| O=C1CN(CCN2CC(=O)N(Cc3ccccc3)C(=O)C2)CC(=O)N1Cc1ccccc1 | 98.4% (inactive) |
| COc1ccc(-c2[nH]c3ccc(OC)cc3c2/C=C(\C#N)S(=O)(=O)c2ccccc2)cc1 | 81.7% (inactive) |
| CN1C(=O)N(C)C2Nn3c(s/c(=C\c4ccccc4)c3=O)=NC21 (centres undefined) | 94.1% (inactive) |
| Nc1ccc(Sc2ccc([N+](=O)[O-])c3nonc23)cc1 | 86.9% (inactive) |
| CS(=O)(=O)Nc1cc(-c2ccc3ncnc(Nc4cccc(Cl)c4F)c3c2)cnc1Cl | 40.1% (inactive) |
| CCCCNC(=O)Oc1ccc(/C(=C(\C)c2ccc(Cl)cc2)c2ccc(OCCN3CCCCC3)cc2)cc1 | 35.5% (inactive) |
| CCCSc1nc2ccc(C)cc2cc1/C=[N+](\[O-])c1ccccc1 | 63.3% (inactive) |
| C[C@H]1[C@H]2[C@H]3CC[C@@H]4[C@@]5(C)CC[C@H](O)C(C)(C)[C@@H]5CC[C@@]4(C)[C@]3(C)CC[C@]23CO[C@]1(C)[C@@H](C(=O)/C=C\c1cccnc1)C3 | 49.3% (inactive) |
| Cc1onc2c(-c3ccccc3)n[nH]c(=O)c12 | 122% (inactive) |
| COc1cc(/C=C/C(=O)/C=C/c2cc(OC)c3c(c2OC)OCO3)c(OC)c2c1OCO2 | 54.1% (inactive) |
| O=C1/C(=C/c2ccccc2[N+](=O)[O-])Oc2ccc(O)c(O)c21 | 49.3% (inactive) |
| CC1=C(C)C(=O)C(Nc2cccc(C(=O)OC(C)(C)C)c2)=C(Br)C1=O | 87.3% (inactive) |
| NS(=O)(=O)c1ccc(N=Nc2ccc(-c3nn4cc(-c5ccccc5)nc4s3)cc2)cc1 | 99.8% (inactive) |

test system: M14 melanoma; test: as above; settings: 10 µM unless noted

| Compound | growth |
| --- | --- |
| CCCCC1CCCC12NC(=O)NC2=O (centres undefined) | 109% (inactive) |
| COc1ccc2c(c1)c(-c1nn3cc(-c4cccs4)nc3s1)cn2C | 71.6% (inactive) |
| COc1ccc([C@H]2c3cc(OC)c(OC)cc3C=C(C=O)C2CO)cc1OC (some centres undefined) | 35.7% (inactive) |
| C/C(=N/NC(N)=S)c1sc(Nc2cccc(Cl)c2)nc1C | 88.3% (inactive) |
| Cc1cccc2c3c(sc12)C(c1ccc(F)cc1)C(C#N)=C(N)O3 (centres undefined) | 10.4% (inactive) |
| COc1cc(C(=O)c2cnc(-c3cccc4[nH]ccc34)[nH]2)cc(OC)c1OC | -6.97% (active) |
| COc1ccc(C(=S)N2CCN(c3cccc(C)c3)CC2)cc1OC | 38.4% (inactive) |
| CCOC(=O)/C(C#N)=C\Nc1ccc2ncnc(Nc3ccc(Cl)cc3Cl)c2c1 | 106% (inactive) |
| Cc1nn(-c2ccccc2)c(-n2ccnc2)c1/C=N/Nc1nc(-c2ccc(F)cc2)cs1 | 79.7% (inactive) |
| Cc1cc(=O)oc2cc(OC(=O)N3CCN(C)CC3)ccc12 | 95.5% (inactive) |
| COc1cc(/C=C/c2c(C(C)=O)c(C)nc3ccccc23)cc(OC)c1OC | 25.9% (inactive) |
| NS(=O)(=O)c1ccc(-n2nc(-c3ccc(Cl)cc3)c3ccccc3c2=O)cc1 | 103% (inactive) |
| COc1ccc(C(=O)C[C@]2(O)C(=O)Nc3c(Cl)ccc(Cl)c32)cc1 | 5.9% (active) |
| O=c1[nH][n+](-c2ccc(Br)cc2)no1 | 74% (inactive) |
| COc1cc2cc(Oc3ccc(NC(=O)Nc4ccc(Cl)c(Cl)c4)cc3)c(C)nc2cc1OCCN1CCOCC1 | 101% (inactive) |
| C#C[C@]1(O)CC[C@H]2[C@@H]3CC=C4c5sc(Nc6ccccc6)nc5CC[C@]4(C)[C@H]3CC[C@@]21C | 2.55% (active) |
| CCCCCCCCCCCCCCCCCCOc1ccc(CC(=O)OCC[N+](C)(C)C)cc1 | 91.5% (inactive) |
| Cc1ccc(-c2nc3c(c(-c4ccccc4)nn3-c3ccccc3)c(-c3ccc(O)cc3)c2C#N)cc1 | 60.3% (inactive) |
| CN(C)CCS(=O)(=O)Nc1cc(-c2ccc3ncc(C#N)c(Nc4ccc(F)c(Cl)c4)c3c2)cnc1Cl | -40.4% (active) |

| Compound | growth |
| --- | --- |
| O=C(Nc1ccc(I)cc1F)c1cc(I)ccc1O | 5.74% (active) |
| C/C=C(\C)C(=O)N[C@H]1[C@@H](OC(C)=O)C[C@]2(C)C3CC[C@@]4(C)C(CC[C@@H]4C(C)N(C)C)C3CCC2[C@H]1O (some centres undefined) | -32.7% (active) |
| COc1ccc2[nH]c(-c3ccccc3)c(/C=C(\C#N)S(=O)(=O)c3ccccc3)c2c1 | 42.7% (inactive) |
| NCCNc1nc2ccccc2c2c(=O)c3cccc(F)c3sc12 | 83.3% (inactive) |
| Nc1nc2ccccc2c2c(=O)c3cc(F)ccc3sc12 | 99.6% (inactive) |
| O=C1CN(CCN2CC(=O)N(Cc3ccccc3)C(=O)C2)CC(=O)N1Cc1ccccc1 | 109% (inactive) |
| COc1ccc(-c2[nH]c3ccc(OC)cc3c2/C=C(\C#N)S(=O)(=O)c2ccccc2)cc1 | 25.3% (inactive) |
| CN1C(=O)N(C)C2Nn3c(s/c(=C\c4ccccc4)c3=O)=NC21 (centres undefined) | 97.8% (inactive) |
| Nc1ccc(Sc2ccc([N+](=O)[O-])c3nonc23)cc1 | 88.7% (inactive) |
| CS(=O)(=O)Nc1cc(-c2ccc3ncnc(Nc4cccc(Cl)c4F)c3c2)cnc1Cl | 50.1% (inactive) |
| CCCCNC(=O)Oc1ccc(/C(=C(\C)c2ccc(Cl)cc2)c2ccc(OCCN3CCCCC3)cc2)cc1 | 68.2% (inactive) |
| CCCSc1nc2ccc(C)cc2cc1/C=[N+](\[O-])c1ccccc1 | 6.91% (active) |
| C[C@H]1[C@H]2[C@H]3CC[C@@H]4[C@@]5(C)CC[C@H](O)C(C)(C)[C@@H]5CC[C@@]4(C)[C@]3(C)CC[C@]23CO[C@]1(C)[C@@H](C(=O)/C=C\c1cccnc1)C3 | 60.8% (inactive) |
| Cc1onc2c(-c3ccccc3)n[nH]c(=O)c12 | 105% (inactive) |
| COc1cc(/C=C/C(=O)/C=C/c2cc(OC)c3c(c2OC)OCO3)c(OC)c2c1OCO2 | 31.7% (inactive) |
| O=C1/C(=C/c2ccccc2[N+](=O)[O-])Oc2ccc(O)c(O)c21 | 54.9% (inactive) |
| CC1=C(C)C(=O)C(Nc2cccc(C(=O)OC(C)(C)C)c2)=C(Br)C1=O | 95.1% (inactive) |
| NS(=O)(=O)c1ccc(N=Nc2ccc(-c3nn4cc(-c5ccccc5)nc4s3)cc2)cc1 | 96.6% (inactive) |
